# Measurements taken from the supplement of paper PMC8728848.
# The sample as a whole holds a higher share of the strongest signals than the screen did.
# B1: P-Selectin (Mus musculus), Q01102 (protein)
# chain: MAGCPKGSWTPRLRSVILGGAQLIWFSALISELVNQKEVAAWTYNYSTKAYSWNNSRVFCRRHFTDLVAIQNKNEIAHLNDVIPFFNSYYWIGIRKINNKWTWVGTNKTLTEEAENWADNEPNNKKNNQDCVEIYIKSNSAPGKWNDEPCFKRKRALCYTASCQDMSCSNQGECIETIGSYTCSCYPGFYGPECEYVKECGKVNIPQHVLMNCSHPLGEFSFNSQCTFSCAEGYELDGPGELQCLASGIWTNNPPKCDAVQCQSLEAPPHGTMACMHPIAAFAYDSSCKFECQPGYRARGSNTLHCTGSGQWSEPLPTCEAIACEPPEIPIHGSMDCVPSTGTFGYNSSCTFLCAEGFVLKGNDAIQCADSGQWTAPAPFCEALQCPEFPVPSKAQVNCSDPFGTLTYQSVCSFSCDEGSLLVGASVIRCLATGHWNGAPPECQAVSCAPMLSPENGSMTCVQPLGNSTYKSTCQFMCDEGFYLSGPERLDCSPSGHWTGTPPTCEAIKCPGIFAPEQGNLDCSHVHGEFGVGSICHFSCNEDFELLGSENVECTVSGRWSAPPPTCKGITSLPAPAVRCPALTTPGQGTMSCQHHLGSFGPNTTCYFGCKTGFTLRGANSLRCRASGQWTAVTPMCRAVKCSELHMDTAVAMNCSNPWGNFSYGSTCTFQCPEGQSLNGSVRATCREDGHWSDAMPTCQAGTLTIQEALTYLGGAVASTTGLAVGGTLLALLRKRLRKKDDGKCPLNPHSHLGTYGVFTNAAYDPTP
# Legend:
# Experiment in all cases: glycan array binding signal (z-score within array); higher = stronger binding
# Conditions in all cases: glycan notation: IUPAC condensed, linker removed
# [1] = target: Fuc(a1-2)Gal(b1-3)GalNAc(b1-3)Gal
# Method in brief: (§1)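 Glycan array data came from 3228 arrays in the Consortium for Functional Glycomics database, and only arrays with an available protein sequence were kept. Glycan names were put into IUPAC-condensed notation, and columns mapping to the same glycan were averaged. The binding signal is a within-array Z-score, averaged across arrays of one protein sequence run at different concentrations or buffers and across linkers. A negative Z-score can be read as non-binding.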
# [2] = target: Fuc(a1-2)Gal(b1-3)GalNAc(b1-4)[Neu5Ac(a2-3)]Gal(b1-4)Glc
# Method in brief: as §1
# [3] = target: Fuc(a1-3)[Gal(b1-4)]GlcNAc6S
# Method in brief: as §1
# [4] = target: Fuc(a1-3)[Gal3S(b1-4)]Glc6S
# Method in brief: as §1
# [5] = target: Fuc(a1-3)[Gal3S(b1-4)]GlcNAc6S
# Method in brief: as §1
# [6] = target: Gal(b1-3)GlcNAc(b1-3)Gal(b1-4)Glc
# Method in brief: as §1
# [7] = target: Gal(b1-3)[Fuc(a1-4)]GlcNAc(b1-3)Gal(b1-3)[Fuc(a1-4)]GlcNAc
# Method in brief: as §1
# [8] = target: Gal(b1-3)[GlcNAc(b1-6)]GalNAc
# Method in brief: as §1
# [9] = target: Gal(b1-4)GlcNAc(b1-3)Gal(b1-4)GlcNAc
# Method in brief: as §1
# [10] = target: Gal(b1-4)GlcNAc(b1-3)[Gal(b1-4)GlcNAc(b1-6)]GalNAc
# Method in brief: as §1
# [11] = target: Gal3S(b1-3)[Fuc(a1-4)]GlcNAc
# Method in brief: as §1
# Gal3S(b1-4)Glc = target: Gal3S(b1-4)Glc
# Method in brief: as §1
# [12] = target: Gal3S(b1-4)[Fuc(a1-3)]Glc
# Method in brief: as §1
# Gal3S6S(b1-4)GlcNAc = target: Gal3S6S(b1-4)GlcNAc
# Method in brief: as §1
# Gal6S(b1-4)GlcNAc = target: Gal6S(b1-4)GlcNAc
# Method in brief: as §1
# Glc(a1-4)Glc = target: Glc(a1-4)Glc
# Method in brief: as §1
# GlcNAc(b1-3)Gal(b1-4)Glc = target: GlcNAc(b1-3)Gal(b1-4)Glc
# Method in brief: as §1
# [13] = target: GlcNAc(b1-3)[GlcNAc(b1-6)]Gal(b1-4)GlcNAc
# Method in brief: as §1
# [14] = target: GlcNAc(b1-4)Gal(b1-4)GlcNAc
# Method in brief: as §1
# Kdn(a2-3)Gal(b1-3)GlcNAc = target: Kdn(a2-3)Gal(b1-3)GlcNAc
# Method in brief: as §1
# [15] = target: Neu5Ac(a2-3)Gal(b1-3)GalNAc(b1-3)Gal(b1-4)GlcNAc
# Method in brief: as §1
# [16] = target: Neu5Ac(a2-3)Gal(b1-3)GlcNAc
# Method in brief: as §1
# [17] = target: Neu5Ac(a2-3)Gal(b1-3)[Neu5Ac(a2-3)Gal(b1-4)]GlcNAc
# Method in brief: as §1
# [18] = target: Neu5Ac(a2-3)Gal(b1-4)GlcNAc(b1-2)Man(a1-3)[Neu5Ac(a2-3)Gal(b1-4)GlcNAc(b1-2)Man(a1-6)]Man(b1-4)GlcNAc(b1-4)GlcNAc
# Method in brief: as §1
# Neu5Ac(a2-3)GalNAc = target: Neu5Ac(a2-3)GalNAc
# Method in brief: as §1
# [19] = target: Neu5Ac(a2-3)[GalNAc(b1-4)]Gal(b1-4)Glc
# Method in brief: as §1
# [20] = target: Neu5Ac(a2-3)[Neu5Ac(a2-6)]GalNAc
# Method in brief: as §1
# [21] = target: Neu5Ac(a2-6)Gal(b1-4)GlcNAc(b1-2)Man(a1-6)[GlcNAc(b1-2)Man(a1-3)]Man(b1-4)GlcNAc(b1-4)GlcNAc
# Method in brief: as §1
# [22] = target: Neu5Gc(a2-3)Gal(b1-3)[Fuc(a1-4)]GlcNAc
# Method in brief: as §1
binder,measurement,setting,value
B1,glycan array binding signal (z-score),[1],-0.303
same,glycan array binding signal (z-score),[2],-0.426
same,glycan array binding signal (z-score),[3],2.1
same,glycan array binding signal (z-score),[4],3.7
same,glycan array binding signal (z-score),[5],3.95
same,glycan array binding signal (z-score),[6],-0.261
same,glycan array binding signal (z-score),[7],0.199
same,glycan array binding signal (z-score),[8],-0.4
same,glycan array binding signal (z-score),[9],-0.29
same,glycan array binding signal (z-score),[10],-0.495
same,glycan array binding signal (z-score),[11],3.6
same,glycan array binding signal (z-score),Gal3S(b1-4)Glc,-0.174
same,glycan array binding signal (z-score),[12],4.89
same,glycan array binding signal (z-score),Gal3S6S(b1-4)GlcNAc,1.4
same,glycan array binding signal (z-score),Gal6S(b1-4)GlcNAc,-0.055
same,glycan array binding signal (z-score),Glc(a1-4)Glc,-0.562
same,glycan array binding signal (z-score),GlcNAc(b1-3)Gal(b1-4)Glc,-0.616
same,glycan array binding signal (z-score),[13],-0.63
same,glycan array binding signal (z-score),[14],-0.478
same,glycan array binding signal (z-score),Kdn(a2-3)Gal(b1-3)GlcNAc,-0.37
same,glycan array binding signal (z-score),[15],-0.354
same,glycan array binding signal (z-score),[16],-0.3
same,glycan array binding signal (z-score),[17],-0.297
same,glycan array binding signal (z-score),[18],-0.154
same,glycan array binding signal (z-score),Neu5Ac(a2-3)GalNAc,-0.381
same,glycan array binding signal (z-score),[19],-0.331
same,glycan array binding signal (z-score),[20],0.023
same,glycan array binding signal (z-score),[21],-0.311
same,glycan array binding signal (z-score),[22],3.75
